# Screening results from PubChem.
# uPA surface inh: cell surface uPA generation inhibition; AID 540303; cell surface uPA generation assay, qHTS; 330,000 tested, 0.31% active; Potency, µM (top dose mostly 38.3 µM), most hits filed as inhibitors; active = well fitted inhibition curve with a large enough effect; inconclusive = small, poorly fitted or top-dose-only effect; inactive = no such curve, though single readings can be large or run the other way; tested in mouse RAW 264.7 cells; note: nearly all actives have a fitted effect of over 55% in size
# ClpP mod: qHTS Assay for Activators of ClpP; purified B. subtilis ClpP, FRET peptide cleavage, 20 min; Potency, µM (titrated, usually from 57.5 µM); 340,000 tested, 1.9% active; active = well fitted falling curve with a large enough effect; inconclusive = small, poorly fitted or top-dose-only effect; inactive = no such curve, though single readings can be large or run the other way; note: the source files actives as falling curves though it sought activators and does not explain the sign; nearly all actives have a fitted effect of over 65% in size
# Target sequence (P80244 whole entry, looked up): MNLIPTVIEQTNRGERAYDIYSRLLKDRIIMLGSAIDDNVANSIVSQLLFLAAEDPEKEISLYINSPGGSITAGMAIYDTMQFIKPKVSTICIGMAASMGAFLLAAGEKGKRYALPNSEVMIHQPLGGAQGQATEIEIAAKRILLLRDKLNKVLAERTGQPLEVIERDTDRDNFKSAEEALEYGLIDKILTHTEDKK
#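 Buffer: 100 mM Tris/HCl pH8, 100 mM KCl, 0.05% low protease BSA, 2.5% glycerol, 0.01% Tween-20. ClpP 10 microg/mL final; 20 min RT; delta FRET normalized to ADEP and DMSO controls.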
# Sfp inh: blocks B. subtilis Sfp PPTase activity. Biochemical Sfp PPTase activity, qHTS. Potency, µM, usual class: inhibitors. 310,000 tested, 3.5% active. AID 1490;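 note: the enzyme is Sfp with the accession as filed and its product quenches rhodamine fluorescence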
#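 Fluorescence-quenching assay with 15 nM Sfp, 5 uM rhodamine-CoA and 12.5 uM BHQ-2-labelled ybbR peptide in pH 7.6 Hepes/MgCl2 buffer. Enzyme was pre-incubated with compound for 15 min at room temperature. Rate was taken from the 30-min fluorescence change (525/598 nm).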
# TCR activator: activators of T cell receptors; primary human leukocytes, anti-CD3, IL-2 HTRF, 48 h; Potency, µM (series often up to 9.22 µM), actives largely listed as activators; 330,000 tested, under 10 active
#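 Activity was scored as IL-2 release from primary human leukocytes given only a TCR signal (a-CD3 beads) plus compound for 48 hr. Detection used a two-antibody HTRF format read at 665nm.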
# Numbers stand for hits; 0 = inactive; ? = inconclusive; - = no result given; ! = not confirmed by another sample. Only some compounds are listed: those with a hit (about 4.2% of all), similar ones and a draw of the others. Unless noted, calls come from the whole dose curve; as a rule, active = well fitted curve in the direction sought with a large enough effect; inconclusive = small, poorly fitted or top-dose-only effect, or another doubt; inactive = no such curve, though single readings can be large; an effect the other way counts as inactive or inconclusive.
SMILES,uPA surface inh,ClpP mod,Sfp inh,TCR activator
O=C1CC(c2ccc(O[C@@H]3OC(CO)[C@@H](O)C(O)C3O)cc2)Oc2cc(O)ccc21 (stereo not given in full),-,-,0,-
Cc1cc(SCc2cccc([N+](=O)[O-])c2)nc(=O)[nH]1,0,0,0,0
COCCCNC(=O)c1ccccc1NS(C)(=O)=O,0,28µM,0,0
NCCS,0,0,79.4µM!,0
COc1cccc(CNS(=O)(=O)c2ccc(S(=O)(=O)N3CCCC3)cc2)c1,0,-,10µM,0
Cc1cccc(C)c1NC(=O)CN(CC(=O)O)CC(=O)O,-,-,45µM,-
COc1ccc(/C=C(/NC(=O)c2ccco2)C(=O)N2CCCCC2)cc1,0,14µM,0,0
Cc1ccc(-c2nc3ncccn3c2Nc2ccccc2C)o1,0,0,40µM,0
O=C(NC1CCN(C(=S)NCc2ccco2)CC1)C1CCCCC1,0,0,0,0
COc1ccc(C(=O)N/N=C(\C)Cn2nc([N+](=O)[O-])cc2C)cc1,0,11µM,0,0
Cc1ccccc1-n1nc(CO)c(C(=O)NCc2cccnc2)n1,-,0,-,-
COc1ccc(/C=N/Nc2ncnc(Cl)c2N)cc1OC,0,?,32µM,0
CCCC(=O)Nc1cc(C)c(NC(=O)c2ccco2)cn1,0,0,0,-
CCCC/C=C1\CCc2c([nH]c3ccccc23)C1=O,0,-,0,0
CCC(C)n1nccc1NC(=O)C(C)OC(=O)c1cc2ccccc2[nH]1 (stereo not given),0,28µM,0,0
CCCC(c1nnnn1CC(=O)OCC)N(Cc1cc2ccc(C)cc2[nH]c1=O)C1CCCC1 (stereo not given),0,18µM,0,0
Cc1cc(-c2ccc(C)c(S(=O)(=O)Nc3cccc(C)n3)c2)on1,-,31.6µM,-,-
CCOC(=O)c1c(C2COc3ccccc3O2)csc1NC(=O)c1ccccc1 (stereo not given),-,14µM,0,0
COc1ccccc1NC(=O)C(C)OC(=O)c1cc2ccccc2[nH]1 (stereo not given),0,0,-,0
CCOC(=O)C1/C(=N\O)CC(C)(O)C(C(=O)OCC)C1c1ccc(N(C)C)cc1 (stereo not given),0,0,50.1µM,0
CCCC(c1nnnn1CCOC)N(Cc1cc2cc(C)c(C)cc2[nH]c1=O)CC1CCCO1 (stereo not given),-,0,10µM,0
CC(NC(=O)NNC(N)=S)(C(F)(F)F)C(F)(F)F,0,0,45µM,0
CC1CCC(C(=O)NC(C(=O)OCC(=O)c2ccc(Br)cc2)C(C)C)CC1 (stereo not given),-,0,-,-
Cc1ccc2cc(C#N)c(NCCNC(=S)NCCCN(C)C)nc2c1C,10µM,?,0,0
COc1ccc(Cl)cc1-n1c(N)c(C(N)=O)sc1=S,-,0,16µM,0
SMILES,uPA surface inh,ClpP mod,Sfp inh,TCR activator
C=C1CSc2nc(=O)c3c(C)c(C)sc3n21,0,15.8µM,0,0
O=C(CSc1nnc(SCc2ccccc2)s1)N/N=C/C=C/c1ccccc1[N+](=O)[O-],0,0,0,0
O=C1/C(=C/c2ccncc2)SC(=S)N1N1CCOCC1,0,0,56µM,0
Cc1cccc(-c2nc(SCC(=O)Nc3cccc(C(F)(F)F)c3)n3[nH]c(=O)cc3n2)c1,-,0,-,-
Cc1cc(Cl)nc2nc(Cl)ccc12,-,0,-,-
COc1ccc(OC)c(NC(=O)c2cc3c(n(-c4ccc(Cl)cc4)c2=O)CC(C)(C)CC3=O)c1,-,0,-,-
Cn1c(CNc2ccc(O)cc2)nc2ccccc21,?,0,79µM,0
CCOC(=O)C1CCN(C(=O)CSc2n[nH]c(-c3ccc(F)cc3)n2)CC1,-,0,-,-
NCCNc1cccc2ccccc12,-,-,71µM,-
CC1CC(C)CN(C(=O)/C=C/c2ccc([N+](=O)[O-])s2)C1 (stereo not given),3.55µM,0,?,0
CSc1nc2n(n1)C(c1ccccn1)C1=C(CC(C)(C)CC1=O)N2 (stereo not given),-,25µM,0,0
CC(C)(C)c1ccc(S(=O)(=O)N2CCCCC2)cc1,0,0,0,0
O=c1c2ccccc2oc2cc(O)c(C3COCC(CO)C(O)C(O)C3O)c(O)c12 (stereo not given),-,-,79.4µM,-
CSc1ccccc1OCc1cc(C(=O)NC(C)CCn2cccn2)no1 (stereo not given),0,0,0,0
COC(=O)Cc1[nH]n(-c2ccccc2)c(=O)c1C(C)=Nc1ccccc1,0,-,0,0
Cc1ccc(-n2nc(CO)c(C(=O)NCc3cccs3)n2)cc1C,-,28.2µM,-,-
Cc1c(NC(=S)N2CCN(c3ccc(F)cc3)CC2)c(=O)n(-c2ccccc2)n1C,0,0,0,0
Cc1ccc(-c2cc(C(=O)Nc3cccc(S(=O)(=O)N(C)C)c3)c3ccccc3n2)o1,0,-,50µM,0
CC1=C(C(=O)Nc2ccccc2)C(c2ccc(O)cc2)n2nc(-c3ccc(Cl)cc3)nc2N1 (stereo not given),-,0,-,-
Cc1cc(=O)[nH]c(N/N=C/c2sccc2C)n1,0,0,13µM,0
COC(=O)CN1C(=O)C(C)(C)c2cc(S(=O)(=O)Nc3ccc(Br)cc3F)ccc21,-,0,-,-
COc1ccc(OCc2ccc(-c3nc(C#N)c(N4CCC(C)CC4)o3)o2)cc1,-,25.1µM,-,-
COc1ccccc1C(=O)NC(=S)N1CCc2ccccc21,?,0,0,0
Cc1ccc(CCNC(=O)CCSCc2ccccc2F)cc1,-,0,-,-
Cc1ccc(C)c(Nc2nc3c(S(=O)(=O)c4ccc(Br)cc4)nnn3c3ccsc23)c1,-,28µM,-,-
SMILES,uPA surface inh,ClpP mod,Sfp inh,TCR activator
C=C1[C@@H]2CC[C@H](C2)C1(C)C,-,-,0,-
CCCCn1c(N)c(N(C(=O)CSc2nnnn2-c2ccccc2C)C2CCCC2)c(=O)[nH]c1=O,0,0,-,0
O=C(CSc1nnc(-c2ccncc2)n1Cc1ccco1)Nc1ccccc1Cl,0,0,44.7µM,0
CCc1cccc(C)c1NC(=O)C1CN(S(=O)(=O)c2ccccc2)CCN1S(=O)(=O)c1ccccc1 (stereo not given),0,25µM,0,0
Cc1cc(C)c(C)c(N=Nc2nc3ccccc3n2C)c1C,0,-,56µM,0
O=C(/C=C/c1cc(Br)ccc1O)c1ccco1,0,0,?,0
N#Cc1c(N)c(C#N)c(-c2ccc3c(c2)OCO3)c2c1CCCC2,0,31.6µM,0,0
O=C(C1=C(Nc2ccccc2)c2ccccc2S(=O)(=O)N1)c1ccccc1,0,0,89µM,0
C=CCn1c(SCC(=O)c2ccc(CNC(C)=O)o2)nc2scc(C3CC3)c2c1=O,0,0,44.7µM,0
Cc1cc(S(=O)(=O)Nc2cc3c(cc2N2CCOCC2)n(C)c(=O)c(=O)n3C)ccc1F,-,0,-,-
COC(=O)c1ccc(C2=NOC(C)(c3sc(-c4ccccc4)nc3C)C2)cc1 (stereo not given),0,0,0,0
CC(C)(C)c1ccc(/C=C/C(=O)Nc2cccnc2)cc1,0,0,0,0
COc1cccc(/C=N/Nc2ncnc(N)c2[N+](=O)[O-])c1OC,0,0,45µM,0
CCOC(=O)C1(C)C=C(Nc2ccc(NC(C)=O)cc2)C(=O)N1c1ccc(NC(C)=O)cc1 (stereo not given),0,25µM,0,0
O=C(NCCO)c1ccc2[nH]c3ccccc3c2c1,0,25µM,0,0
O=C(NCCc1ccccc1)c1ccc(Cn2c(SCc3ccccc3F)nc3cccnc32)cc1,-,0,-,-
